In the supplement of paper PMC6897291:

System: RIVA
Assay: growth inhibition by drug alone (1 - RLU/untreated control) (fraction); higher = stronger inhibition
Settings: 177Lu-lilotomab satetraxetan 0 ug/ml
Description: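 RIVA (RI-1) ABC-DLBCL cells were pretreated or not for 18 h with 0.5 ug/ml 177Lu-lilotomab satetraxetan (600 MBq/mg), washed and seeded (3000 cells/well) on 384-well plates pre-printed with the Selleck Cambridge Cancer Compound library. Viability was read by RealTime-Glo luminescence on days 3-6 after seeding. Effect = 1 - RLU/mean RLU of the 48 untreated no-drug control wells per plate; Bliss score = (M-E)/(1-Fa).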

| Structure (SMILES) | growth inhibition by drug alone (10 nM, time (day): 3) | growth inhibition by drug alone (10 nM, time (day): 4) | growth inhibition by drug alone (10 nM, time (day): 5) | growth inhibition by drug alone (10 nM, time (day): 6) | growth inhibition by drug alone (100 nM, time (day): 3) | growth inhibition by drug alone (100 nM, time (day): 4) | growth inhibition by drug alone (100 nM, time (day): 5) | growth inhibition by drug alone (100 nM, time (day): 6) |
| --- | --- | --- | --- | --- | --- | --- | --- | --- |
| Cn1cnc2c(F)c(Nc3ccc(Br)cc3Cl)c(C(=O)NOCCO)cc21 [AZD6244 (Selumetinib)] | 0.0177 | -0.0269 | -0.137 | -0.558 | -0.313 | -0.239 | -0.319 | -0.531 |
| Cc1cc(Nc2cc(N3CCN(C)CC3)nc(Sc3ccc(NC(=O)C4CC4)cc3)n2)n[nH]1 [VX-680 (MK-0457, Tozasertib)] | -0.0364 | -0.0738 | -0.11 | -0.195 | -0.135 | -0.125 | -0.0167 | 0.173 |
| COc1cc2ncnc(Nc3ccc(Oc4ccccc4)cc3)c2cc1OC | 0.00348 | 0.0579 | -0.00953 | -0.188 | -0.0251 | 0.00379 | -0.0229 | -0.143 |
| O=C(O)C(=O)O.[NH-]C1CCCCC1[NH-].[Pt+2] (stereo not given) [Oxaliplatin (Eloxatin)] | 0.335 | 0.288 | 0.293 | 0.22 | -0.171 | -0.0865 | -0.121 | -0.155 |
| C[C@@H](Oc1cc(-n2cnc3ccc(CN4CCN(C)CC4)cc32)sc1C(N)=O)c1ccccc1C(F)(F)F | 0.364 | 0.265 | 0.248 | 0.223 | 0.944 | 0.961 | 0.967 | 0.969 |
